Experiments:
Assay in all cases: SPOT peptide array binding signal intensity (averaged, normalized) (arbitrary units (background-subtracted, floor 0; scale differs between SH3 domains)); higher = stronger binding of the SH3 domain to the peptide
AgAbp1 = target: AgAbp1
In short: (§1)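 Detection of bound protein relied on anti-GST antibody, an HRP anti-mouse secondary and luminol, with imaging and quantification in Genespotter. The bound protein was GST-fused SH3 domains from four yeast species, incubated at 10 μg/ml overnight at 4°C in TBS-based blocking buffer on cellulose membranes carrying synthetic 15-mer peptides with cysteines replaced by serines. Binding signal is normalized, background-subtracted spot intensity averaged over replicates, in arbitrary units that differ between domains.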

AgBbc1 = target: AgBbc1
In short: as §1

AgBem1-D1 = target: AgBem1-D1
In short: as §1

AgBzz1-D1 = target: AgBzz1-D1
In short: as §1

AgBzz1-D2 = target: AgBzz1-D2
In short: as §1

AgCyk3 = target: AgCyk3
In short: as §1

AgFus1 = target: AgFus1
In short: as §1

AgHof1 = target: AgHof1
In short: as §1

AgHse1 = target: AgHse1
In short: as §1

AgLsb1 = target: AgLsb1
In short: as §1

AgLsb4 = target: AgLsb4
In short: as §1

AgMyo5 = target: AgMyo5
In short: as §1

AgNbp2 = target: AgNbp2
In short: as §1

AgRvs167 = target: AgRvs167
In short: as §1

AgSho1 = target: AgSho1
In short: as §1

AgSla1-D1-D2 = target: AgSla1-D1-D2
In short: as §1

AgSla1-D3 = target: AgSla1-D3
In short: as §1

CaAbp1-D1 = target: CaAbp1-D1
In short: as §1

CaAbp1-D2 = target: CaAbp1-D2
In short: as §1

CaBbc1 = target: CaBbc1
In short: as §1

CaBem1-D1 = target: CaBem1-D1
In short: as §1

CaBzz1-D1 = target: CaBzz1-D1
In short: as §1

CaBzz1-D2 = target: CaBzz1-D2
In short: as §1

CaCyk3 = target: CaCyk3
In short: as §1

CaFus1 = target: CaFus1
In short: as §1

CaHof1 = target: CaHof1
In short: as §1

CaHse1 = target: CaHse1
In short: as §1

CaLsb1 = target: CaLsb1
In short: as §1

CaLsb4 = target: CaLsb4
In short: as §1

CaMyo5 = target: CaMyo5
In short: as §1

CaNbp2 = target: CaNbp2
In short: as §1

CaRvs167 = target: CaRvs167
In short: as §1

CaRvs167-3 = target: CaRvs167-3
In short: as §1

CaSho1 = target: CaSho1
In short: as §1

CaSla1-D1-D2 = target: CaSla1-D1-D2
In short: as §1

CaSla1-D3 = target: CaSla1-D3
In short: as §1

ScAbp1 = target: ScAbp1
In short: as §1

ScBbc1 = target: ScBbc1
In short: as §1

ScBem1-D1 = target: ScBem1-D1
In short: as §1

ScBzz1-D1 = target: ScBzz1-D1
In short: as §1

ScBzz1-D2 = target: ScBzz1-D2
In short: as §1

ScCyk3 = target: ScCyk3
In short: as §1

ScFus1 = target: ScFus1
In short: as §1

ScHof1 = target: ScHof1
In short: as §1

ScHse1 = target: ScHse1
In short: as §1

ScLsb1 = target: ScLsb1
In short: as §1

ScLsb2 = target: ScLsb2
In short: as §1

ScLsb3 = target: ScLsb3
In short: as §1

ScLsb4 = target: ScLsb4
In short: as §1

ScMyo3 = target: ScMyo3
In short: as §1

ScMyo5 = target: ScMyo5
In short: as §1

ScNbp2 = target: ScNbp2
In short: as §1

ScPex13 = target: ScPex13
In short: as §1

ScRvs167 = target: ScRvs167
In short: as §1

ScSho1 = target: ScSho1
In short: as §1

ScSla1-D1-D2 = target: ScSla1-D1-D2
In short: as §1

ScSla1-D3 = target: ScSla1-D3
In short: as §1

SpAbp1-D1 = target: SpAbp1-D1
In short: as §1

SpBbc1 = target: SpBbc1
In short: as §1

SpBzz1-D1 = target: SpBzz1-D1
In short: as §1

SpBzz1-D2 = target: SpBzz1-D2
In short: as §1

SpCyk3 = target: SpCyk3
In short: as §1

SpHof1 = target: SpHof1
In short: as §1

SpHof1-2 = target: SpHof1-2
In short: as §1

SpHof1-3 = target: SpHof1-3
In short: as §1

SpHse1 = target: SpHse1
In short: as §1

SpLsb1 = target: SpLsb1
In short: as §1

SpLsb4 = target: SpLsb4
In short: as §1

SpMyo1 = target: SpMyo1
In short: as §1

SpNbp2 = target: SpNbp2
In short: as §1

SpPex13 = target: SpPex13
In short: as §1

SpRvs167 = target: SpRvs167
In short: as §1

SpSla1-D1-D2 = target: SpSla1-D1-D2
In short: as §1

SpSla1-D3 = target: SpSla1-D3
In short: as §1

B1: unnamed (peptide)
chain: AHFQPQRTAPKPPIS
SPOT peptide array binding signal intensity (AgAbp1): 2.5
SPOT peptide array binding signal intensity (AgBbc1): 89.8
SPOT peptide array binding signal intensity (AgBem1-D1): 58.8
SPOT peptide array binding signal intensity (AgBzz1-D1): 16
SPOT peptide array binding signal intensity (AgBzz1-D2): 54.5
SPOT peptide array binding signal intensity (AgCyk3): ≤ 0
SPOT peptide array binding signal intensity (AgFus1): ≤ 0
SPOT peptide array binding signal intensity (AgHof1): 3
SPOT peptide array binding signal intensity (AgHse1): 18
SPOT peptide array binding signal intensity (AgLsb1): 16.8
SPOT peptide array binding signal intensity (AgLsb4): 0.5
SPOT peptide array binding signal intensity (AgMyo5): 954
SPOT peptide array binding signal intensity (AgNbp2): 3970
SPOT peptide array binding signal intensity (AgRvs167): 0.583
SPOT peptide array binding signal intensity (AgSho1): ≤ 0
SPOT peptide array binding signal intensity (AgSla1-D1-D2): ≤ 0
SPOT peptide array binding signal intensity (AgSla1-D3): 1
SPOT peptide array binding signal intensity (CaAbp1-D1): 65.5
SPOT peptide array binding signal intensity (CaAbp1-D2): 33.8
SPOT peptide array binding signal intensity (CaBbc1): 743
SPOT peptide array binding signal intensity (CaBem1-D1): 958
SPOT peptide array binding signal intensity (CaBzz1-D1): 779
SPOT peptide array binding signal intensity (CaBzz1-D2): 136
SPOT peptide array binding signal intensity (CaCyk3): ≤ 0
SPOT peptide array binding signal intensity (CaFus1): ≤ 0
SPOT peptide array binding signal intensity (CaHof1): ≤ 0
SPOT peptide array binding signal intensity (CaHse1): 2.5
SPOT peptide array binding signal intensity (CaLsb1): ≤ 0
SPOT peptide array binding signal intensity (CaLsb4): 23
SPOT peptide array binding signal intensity (CaMyo5): 33.6
SPOT peptide array binding signal intensity (CaNbp2): 3970
SPOT peptide array binding signal intensity (CaRvs167): 12.8
SPOT peptide array binding signal intensity (CaRvs167-3): ≤ 0
SPOT peptide array binding signal intensity (CaSho1): 11.8
SPOT peptide array binding signal intensity (CaSla1-D1-D2): 54.5
SPOT peptide array binding signal intensity (CaSla1-D3): 0.75
SPOT peptide array binding signal intensity (ScAbp1): 11
SPOT peptide array binding signal intensity (ScBbc1): 165
SPOT peptide array binding signal intensity (ScBem1-D1): 6
SPOT peptide array binding signal intensity (ScBzz1-D1): 17.5
SPOT peptide array binding signal intensity (ScBzz1-D2): 12.8
SPOT peptide array binding signal intensity (ScCyk3): ≤ 0
SPOT peptide array binding signal intensity (ScFus1): ≤ 0
SPOT peptide array binding signal intensity (ScHof1): 0.5
SPOT peptide array binding signal intensity (ScHse1): 37
SPOT peptide array binding signal intensity (ScLsb1): 0.25
SPOT peptide array binding signal intensity (ScLsb2): 35
SPOT peptide array binding signal intensity (ScLsb3): 152
SPOT peptide array binding signal intensity (ScLsb4): 5
SPOT peptide array binding signal intensity (ScMyo3): 1610
SPOT peptide array binding signal intensity (ScMyo5): 1320
SPOT peptide array binding signal intensity (ScNbp2): 6790
SPOT peptide array binding signal intensity (ScPex13): 212
SPOT peptide array binding signal intensity (ScRvs167): 59.8
SPOT peptide array binding signal intensity (ScSho1): ≤ 0
SPOT peptide array binding signal intensity (ScSla1-D1-D2): 265
SPOT peptide array binding signal intensity (ScSla1-D3): 44
SPOT peptide array binding signal intensity (SpAbp1-D1): ≤ 0
SPOT peptide array binding signal intensity (SpBbc1): 22
SPOT peptide array binding signal intensity (SpBzz1-D1): 258
SPOT peptide array binding signal intensity (SpBzz1-D2): 18.1
SPOT peptide array binding signal intensity (SpCyk3): ≤ 0
SPOT peptide array binding signal intensity (SpHof1): 1.62
SPOT peptide array binding signal intensity (SpHof1-2): 2
SPOT peptide array binding signal intensity (SpHof1-3): 34
SPOT peptide array binding signal intensity (SpHse1): 70.1
SPOT peptide array binding signal intensity (SpLsb1): 36.8
SPOT peptide array binding signal intensity (SpLsb4): 87.5
SPOT peptide array binding signal intensity (SpMyo1): 2050
SPOT peptide array binding signal intensity (SpNbp2): 264
SPOT peptide array binding signal intensity (SpPex13): ≤ 0
SPOT peptide array binding signal intensity (SpRvs167): 13.9
SPOT peptide array binding signal intensity (SpSla1-D1-D2): ≤ 0
SPOT peptide array binding signal intensity (SpSla1-D3): ≤ 0

B2: unnamed (peptide)
chain: DAPASKPSVPPRNYF
SPOT peptide array binding signal intensity (AgAbp1): 2.5
SPOT peptide array binding signal intensity (AgBbc1): 239
SPOT peptide array binding signal intensity (AgBem1-D1): 2
SPOT peptide array binding signal intensity (AgBzz1-D1): 26.5
SPOT peptide array binding signal intensity (AgBzz1-D2): ≤ 0
SPOT peptide array binding signal intensity (AgCyk3): 2.5
SPOT peptide array binding signal intensity (AgFus1): ≤ 0
SPOT peptide array binding signal intensity (AgHof1): ≤ 0
SPOT peptide array binding signal intensity (AgHse1): ≤ 0
SPOT peptide array binding signal intensity (AgLsb1): 1080
SPOT peptide array binding signal intensity (AgLsb4): 69.5
SPOT peptide array binding signal intensity (AgMyo5): ≤ 0
SPOT peptide array binding signal intensity (AgNbp2): 45
SPOT peptide array binding signal intensity (AgRvs167): 13.2
SPOT peptide array binding signal intensity (AgSho1): 1
SPOT peptide array binding signal intensity (AgSla1-D1-D2): ≤ 0
SPOT peptide array binding signal intensity (AgSla1-D3): ≤ 0
SPOT peptide array binding signal intensity (CaAbp1-D1): 17.5
SPOT peptide array binding signal intensity (CaAbp1-D2): 3
SPOT peptide array binding signal intensity (CaBbc1): 962
SPOT peptide array binding signal intensity (CaBem1-D1): ≤ 0
SPOT peptide array binding signal intensity (CaBzz1-D1): 190
SPOT peptide array binding signal intensity (CaBzz1-D2): 5.75
SPOT peptide array binding signal intensity (CaCyk3): 34.5
SPOT peptide array binding signal intensity (CaFus1): ≤ 0
SPOT peptide array binding signal intensity (CaHof1): ≤ 0
SPOT peptide array binding signal intensity (CaHse1): ≤ 0
SPOT peptide array binding signal intensity (CaLsb1): 35
SPOT peptide array binding signal intensity (CaLsb4): 427
SPOT peptide array binding signal intensity (CaMyo5): ≤ 0

From the supplement of paper PMC4466140
